Data taken from the supplement of paper PMC10849652.
Targets with a hit are over-represented here; the source holds about 7,900 in all. About 0.6% of all pairs of compound and target were hits. A number with no mark means an inactive call.

compound: NC1(c2ccc(-c3nc4ccn5c(=O)[nH]nc5c4cc3-c3ccccc3)cc2)CCC1; test: log2 fold change, soluble protein after heating vs DMSO (PISA); higher = thermal stabilisation; K562 cells, 10 uM, 30 min; active = over 0.2 and 3.5 SD of the protein, either way, in both replicates (recomputed)
Outline: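 Values are thermal stability changes relative to control samples and are taken from duplicates. They are stated as log2 fold changes. Before quantification by TMTpro 16plex LC-MS/MS with equalised channel sums, K562 cells at 2×10^6 cells/mL were treated with 10 μM compound for 30 min, heated in aliquots for 3 min across 48°C-58°C, pooled, extracted in PBS with 0.5% NP-40 at 4°C, and centrifuged at 21,000xg for 90 min to give the soluble supernatant.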

UniProt Q7KZN9, sequence (Q7KZN9 whole entry, looked up): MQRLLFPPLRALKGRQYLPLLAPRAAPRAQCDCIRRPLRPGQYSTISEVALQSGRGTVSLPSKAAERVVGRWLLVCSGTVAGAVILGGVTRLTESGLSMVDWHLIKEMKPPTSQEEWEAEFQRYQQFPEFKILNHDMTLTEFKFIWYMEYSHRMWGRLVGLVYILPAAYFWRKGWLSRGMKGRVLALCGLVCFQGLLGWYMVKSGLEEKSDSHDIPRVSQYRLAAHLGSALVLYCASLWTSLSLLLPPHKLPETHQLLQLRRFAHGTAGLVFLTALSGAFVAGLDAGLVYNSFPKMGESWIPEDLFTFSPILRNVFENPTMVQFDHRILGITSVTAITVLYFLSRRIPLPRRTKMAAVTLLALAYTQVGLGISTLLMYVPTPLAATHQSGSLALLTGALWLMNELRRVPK
UniProt Q9NZN8, sequence (Q9NZN8 whole entry, looked up): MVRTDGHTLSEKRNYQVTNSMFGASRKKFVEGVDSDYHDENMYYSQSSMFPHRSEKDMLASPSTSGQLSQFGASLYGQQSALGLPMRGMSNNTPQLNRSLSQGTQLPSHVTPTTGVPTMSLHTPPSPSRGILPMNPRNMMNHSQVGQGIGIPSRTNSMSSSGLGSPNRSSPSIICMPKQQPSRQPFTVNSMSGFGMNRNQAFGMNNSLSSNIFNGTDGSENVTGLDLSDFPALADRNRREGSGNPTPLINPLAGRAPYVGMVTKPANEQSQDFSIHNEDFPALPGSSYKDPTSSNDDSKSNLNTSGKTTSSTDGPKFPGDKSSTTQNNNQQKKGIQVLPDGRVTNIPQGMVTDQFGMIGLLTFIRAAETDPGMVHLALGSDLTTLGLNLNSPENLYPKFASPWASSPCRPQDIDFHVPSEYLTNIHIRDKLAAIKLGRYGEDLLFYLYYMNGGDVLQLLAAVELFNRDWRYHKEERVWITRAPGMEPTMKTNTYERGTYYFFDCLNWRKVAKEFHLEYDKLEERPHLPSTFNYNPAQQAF
UniProt P09497, sequence (P09497 whole entry, looked up): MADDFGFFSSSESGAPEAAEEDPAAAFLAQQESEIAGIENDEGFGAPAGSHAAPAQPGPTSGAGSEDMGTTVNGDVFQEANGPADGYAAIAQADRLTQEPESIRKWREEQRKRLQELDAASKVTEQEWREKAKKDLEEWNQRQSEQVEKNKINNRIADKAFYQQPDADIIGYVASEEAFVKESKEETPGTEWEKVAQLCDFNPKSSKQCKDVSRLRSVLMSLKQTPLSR
UniProt P16152, sequence (P16152 whole entry, looked up): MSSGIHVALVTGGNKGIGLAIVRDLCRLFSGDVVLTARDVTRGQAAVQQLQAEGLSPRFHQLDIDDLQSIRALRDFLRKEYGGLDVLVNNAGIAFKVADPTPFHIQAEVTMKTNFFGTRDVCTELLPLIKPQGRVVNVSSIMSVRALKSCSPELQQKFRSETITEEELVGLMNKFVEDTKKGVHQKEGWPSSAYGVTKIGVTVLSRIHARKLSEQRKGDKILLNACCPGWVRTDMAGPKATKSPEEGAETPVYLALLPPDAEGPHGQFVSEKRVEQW
UniProt O95628, sequence (O95628 whole entry, looked up): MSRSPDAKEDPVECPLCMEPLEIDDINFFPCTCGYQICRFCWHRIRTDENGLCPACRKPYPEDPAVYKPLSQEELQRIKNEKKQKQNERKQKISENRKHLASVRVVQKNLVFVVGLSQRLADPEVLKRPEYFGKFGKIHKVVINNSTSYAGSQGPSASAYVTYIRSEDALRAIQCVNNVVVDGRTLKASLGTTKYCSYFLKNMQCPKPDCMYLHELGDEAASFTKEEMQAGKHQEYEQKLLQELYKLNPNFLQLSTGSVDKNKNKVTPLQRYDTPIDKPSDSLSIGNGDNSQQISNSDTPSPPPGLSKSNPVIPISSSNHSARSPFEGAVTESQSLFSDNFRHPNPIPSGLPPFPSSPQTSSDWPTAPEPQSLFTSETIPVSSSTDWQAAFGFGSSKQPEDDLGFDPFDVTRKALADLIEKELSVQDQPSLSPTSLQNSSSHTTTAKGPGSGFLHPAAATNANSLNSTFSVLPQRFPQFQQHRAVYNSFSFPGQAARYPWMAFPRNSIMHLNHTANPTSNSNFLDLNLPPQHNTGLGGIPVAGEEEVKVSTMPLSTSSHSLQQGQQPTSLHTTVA
UniProt P83916, sequence (P83916 whole entry, looked up): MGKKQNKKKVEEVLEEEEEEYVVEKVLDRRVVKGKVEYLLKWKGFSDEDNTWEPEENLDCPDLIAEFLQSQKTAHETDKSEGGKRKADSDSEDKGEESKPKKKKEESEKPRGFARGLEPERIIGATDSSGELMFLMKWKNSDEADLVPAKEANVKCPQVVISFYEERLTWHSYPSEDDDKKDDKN
UniProt P48729, sequence (P48729 whole entry, looked up): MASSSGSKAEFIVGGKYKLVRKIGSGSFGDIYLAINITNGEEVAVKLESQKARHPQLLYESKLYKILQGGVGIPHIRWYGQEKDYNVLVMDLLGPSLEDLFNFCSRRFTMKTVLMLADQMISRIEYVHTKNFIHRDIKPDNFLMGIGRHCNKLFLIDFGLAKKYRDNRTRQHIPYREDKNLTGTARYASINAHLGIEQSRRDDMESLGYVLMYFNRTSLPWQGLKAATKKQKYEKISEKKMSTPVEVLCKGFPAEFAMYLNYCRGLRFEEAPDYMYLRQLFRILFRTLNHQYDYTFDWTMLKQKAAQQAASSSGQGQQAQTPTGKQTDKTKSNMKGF
UniProt P48509, sequence (P48509 whole entry, looked up): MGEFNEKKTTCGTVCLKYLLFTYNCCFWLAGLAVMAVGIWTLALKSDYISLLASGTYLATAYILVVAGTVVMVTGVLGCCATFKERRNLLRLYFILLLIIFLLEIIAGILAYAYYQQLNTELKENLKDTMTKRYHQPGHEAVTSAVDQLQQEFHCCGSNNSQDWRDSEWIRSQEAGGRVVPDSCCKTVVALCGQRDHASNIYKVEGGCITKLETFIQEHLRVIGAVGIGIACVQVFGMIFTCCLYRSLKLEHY
UniProt Q14839, sequence (Q14839 whole entry, looked up): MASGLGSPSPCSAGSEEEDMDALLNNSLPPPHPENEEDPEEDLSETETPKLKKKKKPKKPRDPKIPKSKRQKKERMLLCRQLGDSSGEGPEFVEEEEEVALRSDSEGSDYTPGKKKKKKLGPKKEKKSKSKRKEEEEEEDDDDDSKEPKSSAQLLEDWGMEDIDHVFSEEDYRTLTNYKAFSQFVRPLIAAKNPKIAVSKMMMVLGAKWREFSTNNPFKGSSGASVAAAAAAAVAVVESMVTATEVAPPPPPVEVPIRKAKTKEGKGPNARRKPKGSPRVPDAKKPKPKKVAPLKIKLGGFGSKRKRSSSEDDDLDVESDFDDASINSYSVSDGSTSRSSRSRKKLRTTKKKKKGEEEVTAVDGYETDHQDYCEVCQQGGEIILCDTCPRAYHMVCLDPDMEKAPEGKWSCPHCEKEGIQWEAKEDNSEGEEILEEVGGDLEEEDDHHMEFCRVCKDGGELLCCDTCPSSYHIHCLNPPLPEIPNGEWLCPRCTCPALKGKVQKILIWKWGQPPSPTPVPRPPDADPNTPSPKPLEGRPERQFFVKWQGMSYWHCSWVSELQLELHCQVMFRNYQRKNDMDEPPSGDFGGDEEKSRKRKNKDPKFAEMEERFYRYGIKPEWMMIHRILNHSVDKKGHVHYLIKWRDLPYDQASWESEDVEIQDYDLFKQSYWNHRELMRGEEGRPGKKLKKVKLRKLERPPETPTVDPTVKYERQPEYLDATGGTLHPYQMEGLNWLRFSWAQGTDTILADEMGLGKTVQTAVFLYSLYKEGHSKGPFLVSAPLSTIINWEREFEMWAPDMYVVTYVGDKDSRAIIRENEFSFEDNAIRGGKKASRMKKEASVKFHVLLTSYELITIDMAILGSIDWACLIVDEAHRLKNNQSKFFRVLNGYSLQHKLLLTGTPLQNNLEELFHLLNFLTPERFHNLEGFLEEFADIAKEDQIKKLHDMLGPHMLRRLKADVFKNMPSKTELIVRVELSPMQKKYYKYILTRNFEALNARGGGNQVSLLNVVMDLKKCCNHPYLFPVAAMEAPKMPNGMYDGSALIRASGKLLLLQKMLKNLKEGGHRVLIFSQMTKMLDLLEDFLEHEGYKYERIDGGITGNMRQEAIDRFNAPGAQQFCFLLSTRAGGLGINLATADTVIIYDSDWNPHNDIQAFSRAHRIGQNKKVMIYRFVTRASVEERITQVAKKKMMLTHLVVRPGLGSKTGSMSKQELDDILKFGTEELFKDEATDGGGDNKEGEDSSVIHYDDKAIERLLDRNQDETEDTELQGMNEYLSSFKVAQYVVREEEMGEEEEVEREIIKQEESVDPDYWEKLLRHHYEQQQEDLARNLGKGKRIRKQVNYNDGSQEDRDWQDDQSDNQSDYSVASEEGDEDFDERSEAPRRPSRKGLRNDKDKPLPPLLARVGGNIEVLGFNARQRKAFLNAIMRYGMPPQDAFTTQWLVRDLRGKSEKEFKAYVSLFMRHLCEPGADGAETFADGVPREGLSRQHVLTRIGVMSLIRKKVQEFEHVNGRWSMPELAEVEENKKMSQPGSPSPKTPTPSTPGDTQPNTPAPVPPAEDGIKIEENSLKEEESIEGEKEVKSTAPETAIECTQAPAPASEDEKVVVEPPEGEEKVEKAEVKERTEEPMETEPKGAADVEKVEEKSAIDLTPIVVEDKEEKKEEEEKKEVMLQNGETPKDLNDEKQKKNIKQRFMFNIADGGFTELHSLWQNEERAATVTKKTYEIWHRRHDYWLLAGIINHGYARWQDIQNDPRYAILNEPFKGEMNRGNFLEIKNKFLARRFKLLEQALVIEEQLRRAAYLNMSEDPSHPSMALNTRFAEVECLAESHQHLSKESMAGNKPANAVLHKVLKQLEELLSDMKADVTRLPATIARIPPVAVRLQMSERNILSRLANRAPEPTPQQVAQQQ
UniProt Q8N1A6, sequence (Q8N1A6 whole entry, looked up): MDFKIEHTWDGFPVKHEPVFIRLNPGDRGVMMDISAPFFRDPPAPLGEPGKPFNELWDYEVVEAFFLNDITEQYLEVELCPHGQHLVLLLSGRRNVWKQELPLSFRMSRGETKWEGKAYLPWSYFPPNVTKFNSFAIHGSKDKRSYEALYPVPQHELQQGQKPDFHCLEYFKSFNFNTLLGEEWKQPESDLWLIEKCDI

| Target | log2 fold change |
| --- | --- |
| CNN2 (UniProt Q99439) | -0.104 |
| CHD4 isoform 2 (UniProt Q14839) | -0.122 |
| CSNK1A1 (UniProt P48729) | 0.031 |
| C4orf33 (UniProt Q8N1A6) | -0.218 |
| CRYM-AS1 (UniProt A6NIL9) | 0.27 |
| CDK16 isoform 2 (UniProt Q00536) | -0.104 |
| CIT isoform 4 (UniProt O14578) | -0.108 |
| CLPTM1L (UniProt Q96KA5) | -0.148 |
| CNOT2 (UniProt Q9NZN8) | -0.058 |
| CD151 (UniProt P48509) | 0.125 |
| CSNK2B (UniProt P67870) | 0.006 |
| COX15 (UniProt Q7KZN9) | -0.043 |
| CCNB1 (UniProt P14635) | -0.03 |
| CBX1 (UniProt P83916) | 0.025 |
| CNOT4 isoform 6 (UniProt O95628) | -0.074 |
| C9orf64 (UniProt Q5T6V5) | -0.338 |
| CLTB (UniProt P09497) | 0.043 |
| CCDC59 (UniProt Q9P031) | 0.166 |
| CALCOCO2 isoform 4 (UniProt Q13137) | -0.324 (active) |
| CPT1A (UniProt P50416) | 0.117 |
| COMMD2 (UniProt Q86X83) | -0.098 |
| CBR1 (UniProt P16152) | -0.029 |
